Common to all, as to assay: NCI-60 one-dose screen, 48 h (100 = growth as untreated, 0 = no growth, -100 = all killed)
Conditions in all cases: 10 µM unless noted

Test [1] deals with HCT-15 colon.
For test [2], the system named is HT29 colon.
The subject of test [3] is SNB-75 CNS.
The test system of test [4] is SNB-19 CNS.
In test [5] the test system is U251 CNS.
Test [6] concerns PC-3 prostate.
Test [7] has as its system SK-MEL-5 melanoma.
Test [8] deals with UACC-62 melanoma.
Test [9] relates to LOX IMVI melanoma.
For test [10], the system named is SK-MEL-28 melanoma.
In test [11] the test system is SK-MEL-2 melanoma.
The test system of test [12] is SN12C renal.
For test [13], the system named is UO-31 renal.
The subject of test [14] is TK-10 renal.
The subject of test [15] is ACHN renal.
Test [16] concerns CAKI-1 renal.
The subject of test [17] is A498 renal.
Test [18] has as its system CCRF-CEM leukemia.
Test [19] deals with MOLT-4 leukemia.

The structures appear in SMILES notation. Compounds without any hit were thinned out: in the full panel of roughly 83,000, 20% have a hit.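 A percent growth of 40 corresponds to 60% growth inhibition; 0 means no net growth; -100 means all cells died. Active threshold: below 10.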 Unmarked numbers belong to inactive results. The source made the active and inactive calls.

On to `O=C(Oc1cccc2ccccc12)c1ccccc1C(=O)c1ccccc1`, for which the growth in test [1] is 93.2%; in test [2], 59.5%; in test [3] it was 98.1%; in test [4] it was 101%; in test [5], 79.5%; in [6], 47.6%. Besides, the growth was 96.6% in test [7]; 96.6% in test [8]; 72.3% in test [9]; 119% in [10]; 97.1% in test [11]; 101% in test [12]. Also, the growth in test [13] was 60.8%; in [14], 129%; in [15], 95.5%; in test [16], 88.1%; in test [17], 70.8%; in [18] it was 16%. Besides, in test [19], the growth is 14.8%.

In the case of `CC1Cc2ccccc2N1C(=O)c1ccc(C(=O)c2ccccc2)cc1` (stereo not given), the growth in [1] is 86%; in test [2], 89.4%; in test [3] it was 94.3%; in test [4] it was 90.5%; in [5], 63.5%; in test [6], 97%. Besides, the growth in test [7] is 74.2%; in test [8], 73.6%; in test [9], 83%; in test [10], 99.5%; in test [11], 19%; in test [12], 81.9%. The growth in test [13] is 49.8%; in [14] it was 84.1%; in test [15], 89.7%; in [16], 77.8%; in test [17] it was 95.5%; in test [18], 94.3%. Also, in test [19], the growth is 91.5%.

As to `CC(C)CNc1nc(N=[N+]=[N-])nc(NCC(C)C)n1`, the growth is 54% [100 µM] in [1]; 60.4% [100 µM] in test [2]; 37.3% [100 µM] in test [3]; 54.8% [100 µM] in test [4]; 61.9% [100 µM] in test [5]; 23.3% [100 µM] in [6]. Further, the growth is 54.6% [100 µM] in test [7]; 59.1% [100 µM] in test [8]; 72.6% [100 µM] in test [9]; 76.9% [100 µM] in test [10]; 71.9% [100 µM] in test [11]; 70.8% [100 µM] in [12]. Further, the growth was 47.3% [100 µM] in test [13]; 77.5% [100 µM] in test [14]; 53.6% [100 µM] in test [15]; 4.03% [100 µM] (active) in test [16]; 35.5% [100 µM] in test [17]; 34.4% [100 µM] in test [19].

Turning to `CC[N+](CCCCCCCCCC[N+](CC)(c1ccccn1)c1ccccn1)(c1ccccn1)c1ccccn1`, the growth in [1] is 58.6%; in test [2], -34% (active); in test [3], 6.81% (active); in test [4], 13.3%; in test [5], 6.56% (active); in test [6], 2.94% (active). The growth was -72.4% (active) in test [7]; 0.363% (active) in test [8]; -54.4% (active) in test [9]; 15.1% in [10]; -58.6% (active) in [11]; 5.03% (active) in test [12]. Also, the growth in test [13] was 26.4%; in [14], -3% (active); in test [15], 20.9%; in test [16], 24.2%; in test [17], -2.28% (active); in test [19], -8.33% (active).

Take `COc1cc(/C=C\C(C)=N\Nc2ccccc2)ccc1O`: the growth in test [1] is 75.4%; in [2], 108%; in test [3], 98.7%; in [4] it was 103%; in test [5], 90.5%; in test [6] it was 67.2%. Also, the growth in [7] is 95%; in [8] it was 69.8%; in test [9] it was 73.1%; in test [10], 120%; in test [11], 92.5%; in test [12] it was 92.6%. Also, the growth in [13] is 66%; in [14], 94.5%; in [15], 97.6%; in test [16] it was 82.3%; in [17] it was 110%; in [18], 30.7%. The growth in test [19] is 70.9%.

With `CC[n+]1c(/C=C/c2ccc(N3CCCC3)cc2)cccc1/C=C/c1ccc(N2CCCC2)cc1`, the growth was -85.7% (active) in test [1]; -82.9% (active) in test [2]; -92.7% (active) in test [3]; -93.9% (active) in test [4]; -89.6% (active) in test [5]; -76.8% (active) in test [6]. Also, the growth is -87.6% (active) in test [7]; -86% (active) in test [8]; -76.5% (active) in test [9]; -93.6% (active) in test [10]; -89.8% (active) in test [11]; -79.9% (active) in [12]. Also, the growth in test [13] is -92.6% (active); in [14] it was -80.5% (active); in [15] it was -96.3% (active); in test [16] it was -67.9% (active); in test [17] it was -93% (active); in test [18] it was -7.16% (active). In test [19], the growth is 10.3%.

With `CCOc1cc(CCNS(=O)(=O)c2ccc(C)cc2)c(C(C)=O)cc1OCC`, the growth was 83.3% [100 µM] in [1]; 79.7% [100 µM] in test [2]; 93.3% [100 µM] in test [3]; 87.3% [100 µM] in test [4]; 86.4% [100 µM] in test [5]; 33.5% [100 µM] in [6]. For the same compound, the growth was 66.1% [100 µM] in [7]; 59% [100 µM] in test [8]; 87.1% [100 µM] in test [9]; 108% [100 µM] in test [10]; 86.1% [100 µM] in test [11]; 80.5% [100 µM] in [12]. Also, the growth in test [13] is -69.9% [100 µM] (active); in [14] it was 84.6% [100 µM]; in test [15], 75.5% [100 µM]; in [16] it was 36% [100 µM]; in test [17], 62.1% [100 µM]; in test [19], 9.64% [100 µM] (active).
